Reference: PubChem BioAssay AID651550 (National Center for Advancing Translational Sciences (NCATS), 2012)
The whole screen tested about 360,000 compounds, of which about 1,100 (0.31%) were called active. Rule as the data show it: active = activity change below about -80%; inconclusive = mostly about -51% to -80%; inactive = weaker than that. Only a selection was taken, and actives are over-represented in it overall.

Biological target: RAC-alpha serine/threonine-protein kinase (Homo sapiens) (UniProt P31749)
Test: HTS Assay for Inhibitors of Akt Phophorylation: Primary Screen
Conditions: Neuro2A IGF-stimulated pAkt S473 HTRF, 20 min; at 50 µM, active compounds read low
Source text: The serine/threonine protein kinase Akt (protein kinase B) regulates various cellular processes, including cell survival, growth, proliferation, migration and differentiation. It has been well established that Akt is activated through two essential steps involving membrane translocation and phosphorylation. Cytosolic Akt is recruited to the plasma membrane via the interaction between the PH domain and membrane PIP3 produced by phosphoinositide-3 kinase (PI3K) upon growth factor receptor stimulation. The membrane-Akt interaction results in conformational changes of Akt, enabling its activation through phosphorylation at T308 in the kinase domain and at S473 in the C-terminal hydrophobic motif by PDK1 and mTOR-rictor complex (mTORC2), respectively. […] These findings indicate that S473 phosphorylation, as an important modulator of Akt activation, may be a valuable drug target for cell growth, survival, proliferation and differentiation. These inhibitors also may have significant therapeutic potential with fewer side effects, especially for the conditions involving hyperactive Akt signaling, such as cancer and Alzheimer's disease.
To this end, a miniaturized assay was developed to be screened against the Molecular Libraries Small Molecule Repository (MLSMR).
NIH Chemical Genomics Center [NCGC]
NIH Molecular Libraries Probe Centers Network [MLPCN]
Assay Submitter (PI): Hee-Yong Kim, National Institute on Alcohol Abuse and Alcoholism
3 uL of Neuro2A cell suspension in DMEM containing 0.5% FBS and […] antibiotics mix was plated in a white solid bottom tissue culture-treated 1536-well plate (Greiner Bio-One, Monroe, NC) at 4,500 cells per well and incubated overnight at 37 deg C. 23 nL/well of compound solutions in DMSO was added with Pintool transfer (Kalypsis, San Diego, CA) at single […] final concentration. Then, the cells were stimulated with 1.5 uL of IGF (6 nM final concentration) and incubated at 37 deg C for 20 min. The reaction was terminated by the addition of 1.5 uL blocking reagent mixed with lysis buffer (1:25 correspondingly) provided with HTRF(R) Phospho Akt (Ser473) kit (Cisbio US, Bedford, MA), with following incubation for 50 min at ambient temperature. The detection HTRF conjugates from the kit were prepared according to the protocol, pre-mixed 1:1 prior to dispensing, and 2 uL/well was added with BioRAPTR FRD dispenser (Beckman Coulter). The assay plates were incubated for 24 hours at ambient temperature, and the HTRF fluorescence was measured using Envision plate reader (PerkinElmer) with excitation at 330nm, emission at 615nm (Eu(3)-Cryptate donor signal) and 665nm (d2 acceptor signal). The ratio of […] was calculated for each well.
% is scaled to controls: 0 for no effect and ±100 for the full control effect.

Row | Structure (SMILES) | activity change
1 | FC(F)(F)c1cnc(Oc2ccccc2-c2nnc(-c3ccc(Cl)cc3)o2)c(Cl)c1 | -102% (active)
2 | CSc1nc2c(c(=O)[nH]1)C(c1cccc(Cl)c1Cl)CC(=O)N2 (centres undefined) | inactive
3 | CC(C)(C)NC(=O)C(CCc1ccccc1)n1c(=O)c(-c2ccccc2)nc2ccccc21 (centres undefined) | inactive
4 | CCc1ccccc1N(CC(=O)NCCSCc1ccco1)S(C)(=O)=O | inactive
5 | O=C1CC2(CCCC2)C(=O)N1CN1CCN(S(=O)(=O)c2ccc(F)cc2F)CC1 | inactive
6 | O=C(C[C@H]1CC[C@@H](NC(=O)c2ccncc2)[C@@H](CO)O1)NCC1CC1 | inactive
7 | COc1ccccc1NC(=O)C1CCN(C(=O)c2ccc(C(C)(C)C)cc2)CC1 | inactive
8 | Cc1cc(C)cc(NC(=O)N2CCC(NC(=O)c3ccc(F)cc3)CC2)c1 | -96.8% (active)
9 | Cc1cccc(-n2c(Cc3cc(=O)[nH]c(=O)[nH]3)nnc2SC(C)C)c1 | inactive
10 | COc1nc(NCc2ccc(Cl)cc2)nc(OC)n1 | 1.36% (inactive)
11 | CCOc1ccccc1NC(=O)CCS(=O)(=O)c1cccc2nsnc12 | inactive
12 | CC(NC(=O)C(=O)Nc1nccs1)c1ccccc1 (centres undefined) | inactive
13 | Cc1ccc(Cc2nnc(SCC(=O)Nc3ccc(C)cc3C)[nH]c2=O)cc1 | inactive
14 | CC(=O)OCc1cc2cc(C)ccc2[nH]c1=O | -102% (active)
15 | CCOC(=O)NC(=O)CSc1nnc(SCCC(=O)O)s1 | inactive
16 | O=C1Nc2ccccc2-n2nnnc2C1N1CCN(c2cccc(C(F)(F)F)n2)CC1 (centres undefined) | inactive
17 | CC1CC(C)CN(CCCNC(=O)c2csc3c2CCCCC3)C1 (centres undefined) | inactive
18 | O=C1C(=O)N(CCN2CCOCC2)C(c2cccc(Cl)c2)/C1=C(/O)c1ccc2c(c1)OCO2 (centres undefined) | inactive
19 | O=C(O)CCN1C(=O)CC2(CCCCC2)C1=O | -117% (active)
20 | Cn1cccc1C(=O)N1CCc2ccccc2C1 | inactive
21 | CC(C)CC1(C)NC(=O)N(CC(=O)Nc2ccc3c(c2)OCCO3)C1=O (centres undefined) | inactive
22 | CCC(C(=O)NCc1ccccc1)n1c(Cc2cc(F)cc(F)c2)nc2ccccc21 (centres undefined) | inactive

Row | Structure (SMILES) | activity change
23 | CCCCNC(=S)N/N=C1\CCCCc2ccccc21 | inactive
24 | Cc1cn(C)c(=O)n(C)c1=O | inactive
25 | CN(c1ccc(C(=O)N2CCc3ccccc3C2)cc1)S(C)(=O)=O | -108% (active)
26 | COc1ccc(S(=O)(=O)N[C@@H]2C=C[C@@H](CC(=O)N3CCc4ccccc4C3)O[C@@H]2CO)cc1 | inactive
27 | CC1CCCCC1NC(=O)CCS(=O)(=O)c1cccc2nonc12 (centres undefined) | -123% (active)
28 | CS(=O)(=O)N(CC(=O)N1CCc2ccccc2C1)c1ccc(Br)cc1 | inactive
29 | O=C(COC(=O)c1ccccc1O)NCc1ccco1 | inactive
30 | CCCc1nnc(NC(=O)CCC(=O)N2CCN(S(=O)(=O)c3ccc(OC)cc3)CC2)s1 | inactive
31 | CCOC(=O)[C@]12CCCC=C1N(CCC1=CCCCC1)C(=O)[C@H](CC(=O)NCCCCc1ccccc1)C2 | inactive
32 | CCOc1ccc(N(CC(=O)OC)S(=O)(=O)c2c(C)noc2C)cc1 | inactive
33 | COc1ccc(NC(=O)C(c2ccncc2)n2c(=O)c(-c3cc4ccccc4[nH]3)nc3ccccc32)cc1 (centres undefined) | inactive
34 | Cc1ccc2nc(Nc3ncc4c(n3)CC(C)(C)CC4=O)nc(C)c2c1 | inactive
35 | Cc1ccc(S(=O)(=O)N2[C@@H](Cc3ccccc3)CO[C@H]2CC(=O)OCc2ccccc2)cc1 | inactive
36 | O=C(NCc1ccccc1)C(c1ccc(F)cc1)N1CCN(C(=O)C2CCCO2)CC1 (centres undefined) | inactive
37 | O=C(c1ccc2c(c1)C(=O)N(c1ccc(Cl)cc1)C2=O)N1CCN(c2ccccn2)CC1 | -121% (active)
38 | FC(F)(F)c1cccc(-c2nc3ccccc3n2C(c2ccccc2)c2nc3ccccc3[nH]2)c1 (centres undefined) | inactive
39 | Cc1cc(NC(=O)CSc2nc3c(cc2C#N)CCCCC3)no1 | inactive
40 | COc1ccc(C(CNC(=O)CSc2ccccc2)N2CCOCC2)cc1 (centres undefined) | inactive
41 | O=C(CN1C(=O)NC2(CCCCCC2)C1=O)NC1CC1 | inactive
42 | CC1(C(=O)Nc2ccc3c(c2)OCCO3)CN(S(C)(=O)=O)CC(=O)N1Cc1cccc(F)c1 (centres undefined) | inactive
43 | Cc1cc(-c2ccccc2)nc(N2CCC(C(=O)NC34CC5CC(CC(C5)C3)C4)CC2)n1 | -97.3% (active)
44 | CC(=O)Cc1nsc(NC(=O)c2ccc(Cl)cc2Cl)n1 | inactive

Row | Structure (SMILES) | activity change
45 | Nc1ccc(N=Nc2ccccc2Cl)c(N)n1 | inactive
46 | CN(c1cccc(NC(=O)c2ccc(CN3CCc4ccccc4C3)cc2)c1)S(C)(=O)=O | inactive
47 | O=C(N[C@H]1CC[C@H](CC(=O)N2CCCCC2)O[C@@H]1CO)c1cccc(F)c1 | inactive
48 | Cc1ccccc1Nc1nnc(C)c(=O)[nH]1 | -109% (active)
49 | COC(=O)[C@@]12C[C@@H](CC(=O)NCc3cccc(C(F)(F)F)c3)C(=O)N(Cc3ccco3)C1=CCC(C)(C)C2 | inactive
50 | O=C(Nc1ccc2c(c1)C(=O)OC2)Nc1cccc2ccccc12 | inactive
51 | O=C(NNC(=O)C1CCN(c2ncccn2)CC1)c1ccccc1 | inactive
52 | COc1cccc(-c2ccc3c(c2)N(Cc2ccccc2OC)C(=O)C(C)S3)c1 (centres undefined) | inactive
53 | Cn1c(=O)c2c(-c3cccc(Br)c3)c(C#N)c(N)nc2n(C)c1=O | inactive
54 | Cc1cccc(NC(=O)C2CCCN2S(=O)(=O)c2ccc(F)cc2)c1C (centres undefined) | -118% (active)
55 | CCCCCNC(=O)C1C(=O)Nc2ccccc2C(=O)N1C(C)(C)C (centres undefined) | inactive
56 | CC(C)(C)n1nnnc1C(c1ccc2ncccc2c1)N1CCSCC1 (centres undefined) | inactive
57 | Nc1nc(C23CC4CC(CC(C4)C2)C3)cs1 | inactive
58 | Cc1noc(COc2ccccc2OCc2onc(C)c2Cl)c1Cl | -112% (active)
59 | O=C1C(=O)N(CCN2CCOCC2)C(c2ccccn2)/C1=C(/O)c1ccc(Cl)cc1 (centres undefined) | -111% (active)
60 | CCOCCn1c(-c2ccccc2)nc2ccccc21 | inactive
61 | Cc1ccccc1NC(=O)CSC(=O)c1ccccc1 | inactive
62 | COc1ccccc1N1CCN(C(=O)CSc2ncnc3c2cnn3-c2ccc(C)c(C)c2)CC1 | inactive
63 | Cc1cccc(C2C3=C(CCCC3=O)N=C3c4ccccc4C(=O)C32)c1 (centres undefined) | inactive
64 | Cc1cccc(C(=O)Nc2ccc3c(c2)C(=O)N(CC(C)C)C3=O)c1 | inactive
